Measured values published in PubChem BioAssay AID1850 (Southern Research Specialized Biocontainment Screening …, 2009).
Among all 310,000 compounds or so, about 1,000 (0.32%) were called active. How the calls were made is not given here. A selection follows. Results with a measured potency or affinity are listed apart. Where a SMILES comes first, the peptide text is derived from it. The star is where a group is joined. Boc = CC(C)(C)OC(=O)*

Test: PhoP regulon inhibitors, Salmonella typhi PhoP promoter GFP reporter, confirmatory (AID 1850);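 further: 0% = induced wells with vehicle and 100% = uninduced wells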
Conditions: fluorescence, 4 h, at 50 µM, active compounds read high

Question: For CC1CCCN(C(=O)C23CCC(C)(C(=O)C2)C3(C)C)C1 (stereo not given), which inhibition is on record?
Answer: The inhibition was -4.73% (inactive).

Question: For COc1cc(CCC(=O)N2CC(C)OC(C)C2)cc(OC)c1OC (stereo not given), which inhibition is on record?
Answer: The inhibition was -14.2% (inactive).

Question: With CC(C)CN(C(=O)CN(C)C(=O)c1ccco1)c1c(N)n(CC(C)C)c(=O)[nH]c1=O as the compound, how does the inhibition read?
Answer: Its inhibition is -1.06% (inactive).

Question: With Cc1cc2oc(=O)cc(Cn3ncc(Cl)c(Cl)c3=O)c2cc1Cl as the compound, how does the inhibition read?
Answer: The inhibition was -3.81% (inactive).

Question: Which inhibition does the source give for Cc1cccc(OCCNc2cc(N3CCN(C)CC3)ccc2[N+](=O)[O-])c1 here?
Answer: The inhibition was -4.31% (inactive).

Question: Which inhibition does the source give for COC(=O)[C@@H](NC(=O)c1ccccc1)[C@@H](C)O here?
Answer: Its inhibition is -3.17% (inactive).

Question: Which inhibition does the source give for COc1cccc(CN2CC(C(=O)NC3CCC3)CCC2=O)c1 (stereo not given) here?
Answer: The inhibition was -3.12% (inactive).

Question: Which inhibition does the source give for C/C(=N\Nc1ccccc1Cl)c1ccc(-n2ccnc2)cc1 here?
Answer: Its inhibition is 7.81% (inactive).

Question: With CCCCOC(=O)c1ccc(NC(=O)COC(=O)CSc2nc(C)cc(C)n2)cc1 as the compound, how does the inhibition read?
Answer: Its inhibition is -5.18% (inactive).

Question: With CN(C)CCC1Sc2ccccc2Oc2ccccc21 (stereo not given) as the compound, how does the inhibition read?
Answer: The inhibition was -1.34% (inactive).

Question: Which inhibition does the source give for CNCCC1Sc2ccccc2Oc2ccccc21 (stereo not given) here?
Answer: Its inhibition is 10.6% (inactive).

Question: For COc1ccccc1NC(=O)CSc1nnc(CCC(=O)Nc2ccccc2F)n1C, which inhibition is on record?
Answer: The inhibition was -5.48% (inactive).

Question: With Cc1ccc(C(=O)Nn2cnnc2)cc1 as the compound, how does the inhibition read?
Answer: Its inhibition is -11.2% (inactive).

Question: For CCOC(=O)C1C(c2cccs2)NC(=O)N(C)C1(O)C(F)(F)F (stereo not given), which inhibition is on record?
Answer: Its inhibition is -2.14% (inactive).

Question: For COc1cc(C2NC(=O)NC(O)(C(F)(F)F)C2C(=O)c2cccs2)ccc1O (stereo not given), which inhibition is on record?
Answer: Its inhibition is -4.52% (inactive).

Question: With O=C1NC(c2ccccc2)C(C(=O)c2cccs2)C(O)(C(F)(F)F)N1 (stereo not given) as the compound, how does the inhibition read?
Answer: The inhibition was 0.79% (inactive).

Question: For O=C1NC(c2ccncc2)C(C(=O)c2cccs2)C(O)(C(F)(F)F)N1 (stereo not given), which inhibition is on record?
Answer: The inhibition was 2.95% (inactive).

Question: For CCc1nnc(NC(=O)CN2CCN(CC)CC2)s1, which inhibition is on record?
Answer: The inhibition was -8.02% (inactive).

Question: For Cc1cccc2nc3ccccc3cc12, which inhibition is on record?
Answer: Its inhibition is -7.86% (inactive).

Question: With Nc1c2ccccc2nc2ccccc12 as the compound, how does the inhibition read?
Answer: The inhibition was 17.1% (inactive).

Question: With COCCNC(=O)c1ccc(CN2CCC(Cc3ccccc3)CC2)cc1 as the compound, how does the inhibition read?
Answer: The inhibition was -1.7% (inactive).

Question: Which inhibition does the source give for CCOC(=O)C1CCN(C(=O)c2ccccc2NS(=O)(=O)c2ccc(C)cc2)CC1 here?
Answer: Its inhibition is -7.2% (inactive).

Question: For CC(Sc1nnc(N)s1)C(=O)Nc1ccc2c(c1)OCCO2 (stereo not given), which inhibition is on record?
Answer: The inhibition was -3.64% (inactive).

Question: With CCCNC(=O)Cn1cnc([N+](=O)[O-])n1 as the compound, how does the inhibition read?
Answer: Its inhibition is -4.49% (inactive).

Question: With NC(CO)C(O)c1ccc([N+](=O)[O-])cc1 (stereo not given) as the compound, how does the inhibition read?
Answer: Its inhibition is -4.54% (inactive).

Question: For O=C(Cc1ccccc1)NC(C(=O)O)C(O)c1ccc([N+](=O)[O-])cc1 (stereo not given), which inhibition is on record?
Answer: Its inhibition is 3.65% (inactive).

Question: With CC(Cc1ccccc1)NC(=O)Cc1ccc([N+](=O)[O-])cc1 (stereo not given) as the compound, how does the inhibition read?
Answer: Its inhibition is -4.09% (inactive).

Question: Which inhibition does the source give for CCOC(=O)C(NC(C)=O)C(O)c1ccc([N+](=O)[O-])cc1 (stereo not given) here?
Answer: Its inhibition is 3.41% (inactive).

Question: Which inhibition does the source give for O=C(O)CC(Cc1ccc(Cl)cc1)C(=O)Nc1ccc([N+](=O)[O-])cc1 (stereo not given) here?
Answer: Its inhibition is -5.39% (inactive).

Question: For O=[N+]([O-])c1ccc(C(O)C(CO)NC(=S)Nc2ccccc2)cc1 (stereo not given), which inhibition is on record?
Answer: The inhibition was 11.5% (inactive).

Question: For Cc1ccc([N+](=O)[O-])cc1S(=O)(=O)NCc1cccnc1, which inhibition is on record?
Answer: The inhibition was -0.437% (inactive).

Question: With COc1ccc(CC(=O)NC(C)C2COc3ccccc3O2)cc1OC (stereo not given) as the compound, how does the inhibition read?
Answer: The inhibition was 0.47% (inactive).

Question: Which inhibition does the source give for O=C(NNS(=O)(=O)c1ccc(Cl)cc1)c1cccc(S(=O)(=O)N2CCOCC2)c1 here?
Answer: The inhibition was 6.08% (inactive).

Question: For CC1CCN(C2CC(=O)N(c3ccccc3)C2=O)CC1 (stereo not given), which inhibition is on record?
Answer: The inhibition was -1.51% (inactive).

Question: With CC1(C)Cc2cccc(OCC(=O)OCC(=O)NCc3ccc(F)cc3)c2O1 as the compound, how does the inhibition read?
Answer: Its inhibition is 5.2% (inactive).

Question: For CC1(NC(=O)c2cccc(S(=O)(=O)N3CCN(c4ccccc4)CC3)c2)CCS(=O)(=O)C1 (stereo not given), which inhibition is on record?
Answer: The inhibition was -4.48% (inactive).

Question: For CN1CC(C(=O)c2ccc(Cl)cc2)C(c2ccccc2)C1 (stereo not given), which inhibition is on record?
Answer: The inhibition was -0.32% (inactive).

Question: For CN1CC(C(=O)c2ccc(Cl)cc2)C(c2ccccc2F)C1 (stereo not given), which inhibition is on record?
Answer: Its inhibition is -5.31% (inactive).

Question: Which inhibition does the source give for CN(C)Cc1cnc2ccc(Cl)cn12 here?
Answer: The inhibition was 2.3% (inactive).

Question: Which inhibition does the source give for COc1ccc(/C=N\NS(=O)(=O)c2ccc(C)cc2)cc1COc1ccccc1[N+](=O)[O-] here?
Answer: The inhibition was 2.43% (inactive).

Question: With Cc1ccc(CNC(=O)CSc2ncc(C(=O)Nc3ccccc3)c(=O)n2C)cc1 as the compound, how does the inhibition read?
Answer: The inhibition was 6.4% (inactive).

Question: With CC(C)CC(NC(=O)OC(C)(C)C)C(=O)NC(C(=O)N1CCCC1C(N)=O)C(C)C (stereo not drawn) (Boc-Leu-Val-Pro-NH2; configuration not given here) as the compound, how does the inhibition read?
Answer: The inhibition was -15.4% (inactive).

Question: With CC(C)(C)OC(=O)N1CCC[C@@H]1CO as the compound, how does the inhibition read?
Answer: The inhibition was -5.17% (inactive).

Question: With O=c1[nH]c(=O)n(CCC2=CCCCC2)c(O)c1C=NC1CCN(Cc2ccccc2)CC1 as the compound, how does the inhibition read?
Answer: Its inhibition is 5.62% (inactive).

Question: For CC1CCCCN1CC(=O)c1ccc2cc[nH]c2c1 (stereo not given), which inhibition is on record?
Answer: Its inhibition is -0.31% (inactive).

Question: Which inhibition does the source give for Cc1ccc(CC2S/C(=C(/C#N)C(=O)NCc3ccco3)N(c3ccccc3)C2=O)cc1 (stereo not given) here?
Answer: The inhibition was -3.66% (inactive).

Question: For Cc1ccc(S(=O)(=O)NC(=NC2CCCCC2)c2ccccc2)cc1, which inhibition is on record?
Answer: The inhibition was 5.09% (inactive).

Question: With Cc1nonc1NC(=O)CSc1ccccn1 as the compound, how does the inhibition read?
Answer: The inhibition was 6.57% (inactive).

Question: For COc1cc([N+](=O)[O-])cc(/C=N/NC(=O)CSc2nnc(-c3ccccc3)n2C)c1O, which inhibition is on record?
Answer: The inhibition was -13.2% (inactive).

Question: Which inhibition does the source give for COc1cc([N+](=O)[O-])cc(/C=N/NC(=O)Cn2nccc2C)c1O here?
Answer: The inhibition was 14.4% (inactive).

Question: With COc1ccc(O)c(/C=N/Nc2nc3ccccc3[nH]2)c1 as the compound, how does the inhibition read?
Answer: Its inhibition is 7.61% (inactive).

Question: Which inhibition does the source give for CCN(CC)c1ccc(/C=N/Nc2nc3ccccc3[nH]2)c(O)c1 here?
Answer: Its inhibition is 13.9% (inactive).

Question: With O=[N+]([O-])c1ccc(/C=N/Nc2ccccn2)cc1 as the compound, how does the inhibition read?
Answer: The inhibition was -0.36% (inactive).

Question: With CC(=O)Nc1nonc1NC(=O)CSc1ccccn1 as the compound, how does the inhibition read?
Answer: Its inhibition is 2.24% (inactive).

Question: With O=[N+]([O-])c1cccc(/C=N/Nc2ccccn2)c1 as the compound, how does the inhibition read?
Answer: The inhibition was 8.41% (inactive).

Question: With COc1cccc(N2CCN(C(=O)C3CCN(S(=O)(=O)c4ccc5c(c4)oc(=O)n5C)CC3)CC2)c1 as the compound, how does the inhibition read?
Answer: Its inhibition is 8.62% (inactive).

Question: For Cc1ccc(C)c(-c2csc(-c3cccnc3)n2)c1, which inhibition is on record?
Answer: Its inhibition is 1.2% (inactive).

Question: For COc1ccc(-c2cc(-c3ccc(O)cc3)nc(N)c2C#N)cc1, which inhibition is on record?
Answer: Its inhibition is -1.2% (inactive).

Question: For N#C/C(=C\c1ccccc1Cl)C(=O)Nc1ccccn1, which inhibition is on record?
Answer: The inhibition was 2.25% (inactive).

Question: With COC(=O)COc1ccc(C(C2C(=O)CC(C)(C)CC2=O)C2C(=O)CC(C)(C)CC2=O)cc1 as the compound, how does the inhibition read?
Answer: Its inhibition is -2.61% (inactive).
